Compounds without any hit were thinned out: in the full panel of roughly 83,000, 20% have a hit.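 Assay: single dose, 48 h. Readout: percent growth (0 = no net growth; negative = cell death). Active: <10.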 A number with no mark means an inactive call. Calls of active or inactive are those of the source.

What all share (test): NCI-60 one-dose screen, 48 h (100 = growth as untreated, 0 = no growth, -100 = all killed)
In one assay the test system is SK-MEL-2 melanoma. To be noted: 10 µM unless noted.
The next assay has as its system EKVX NSCLC. To be noted: 10 µM unless noted.
A further assay has as its system SN12C renal. Conditions: 10 µM unless noted.
A further assay deals with UO-31 renal. Conditions: 10 µM unless noted.
For a further assay, the system named is TK-10 renal. Conditions: 10 µM unless noted.
The subject of the next assay is ACHN renal. To be noted: 10 µM unless noted.
For the next assay, the system named is CAKI-1 renal. To be noted: 10 µM unless noted.
Another assay has as its system HL-60(TB) leukemia. To be noted: 10 µM unless noted.
The subject of a further assay is CCRF-CEM leukemia. To be noted: 10 µM unless noted.
The test system of the next assay is MOLT-4 leukemia. Conditions: 10 µM unless noted.
Another assay has as its system SR leukemia. Conditions: 10 µM unless noted.
The test system of a further assay is RPMI-8226 leukemia. Conditions: 10 µM unless noted.
The test system of the next assay is OVCAR-8 ovarian. To be noted: 10 µM unless noted.
The subject of the next assay is OVCAR-5 ovarian. To be noted: 10 µM unless noted.
The next assay has as its system OVCAR-4 ovarian. To be noted: 10 µM unless noted.
The test system of another assay is SK-OV-3 ovarian. To be noted: 10 µM unless noted.
Another assay concerns IGROV1 ovarian. Conditions: 10 µM unless noted.
The test system of a further assay is OVCAR-3 ovarian. Conditions: 10 µM unless noted.
Another assay has as its system A498 renal. Conditions: 10 µM.
The subject of another assay is HS 578T breast. To be noted: 10 µM unless noted.

For the compound `Cc1cccc(N2CCN(C(C)C#N)CC2)c1` (centres undefined), the growth in the assay with SK-MEL-2 melanoma is 104%; with EKVX NSCLC it was 100%; with SN12C renal it was 103%; with UO-31 renal it was 84%; in the assay on TK-10 renal, 119%; in the assay with ACHN renal, 104%. The growth in the assay with CAKI-1 renal was 95%; with HL-60(TB) leukemia, 94.2%; with CCRF-CEM leukemia it was 107%; with MOLT-4 leukemia it was 106%; in the assay on SR leukemia it was 98.2%; in the assay with RPMI-8226 leukemia, 104%. Also, the growth in the assay with OVCAR-8 ovarian was 106%; in the assay on OVCAR-5 ovarian it was 103%; in the assay on OVCAR-4 ovarian it was 114%; in the assay with SK-OV-3 ovarian it was 102%; with IGROV1 ovarian it was 108%; in the assay with OVCAR-3 ovarian, 109%.
Regarding `O=C(N/N=C\c1ccc(N(CCCl)CCCl)cc1)c1cccc([N+](=O)[O-])c1`, the growth with SK-MEL-2 melanoma was 101%; with EKVX NSCLC, 88.6%; in the assay with SN12C renal, 88.9%; in the assay with UO-31 renal, 90.6%; in the assay with TK-10 renal it was 99.2%; in the assay with ACHN renal it was 94.4%. The growth in the assay on CAKI-1 renal was 89.3%; with A498 renal, 118%; in the assay on CCRF-CEM leukemia it was 82.5%; in the assay with MOLT-4 leukemia, 89.7%; in the assay with SR leukemia it was 103%; in the assay on RPMI-8226 leukemia, 95.6%. Besides, the growth in the assay with OVCAR-8 ovarian was 63.4%; in the assay with OVCAR-5 ovarian, 109%; in the assay with OVCAR-4 ovarian, 87%; in the assay with SK-OV-3 ovarian, 82.7%; with IGROV1 ovarian it was 76.8%; with OVCAR-3 ovarian, 83.2%. The growth in the assay with HS 578T breast was 64.2%.
With `CC12CCC(O)CC1=CCC1C2CCC2(C)C(O)CCC12` (centres undefined), the growth in the assay on SK-MEL-2 melanoma is 110%; with EKVX NSCLC, 71.9%; in the assay with SN12C renal it was 105%; with UO-31 renal, 98.5%; with TK-10 renal, 105%; with ACHN renal it was 107%. The growth with CAKI-1 renal is 93.2%; in the assay with A498 renal, 81.1%; in the assay with CCRF-CEM leukemia it was 94.9%; in the assay on MOLT-4 leukemia, 114%; with SR leukemia, 106%; in the assay with RPMI-8226 leukemia, 94.6%. In addition, the growth was 112% in the assay with OVCAR-8 ovarian; 97.3% in the assay with OVCAR-5 ovarian; 110% in the assay on OVCAR-4 ovarian; 118% in the assay on SK-OV-3 ovarian; 113% in the assay with IGROV1 ovarian; 104% in the assay with OVCAR-3 ovarian. The growth in the assay with HS 578T breast is 105%.
As to `O=C(c1cccc(O)c1O)c1cn(Cc2ccc(F)cc2)c2cccc(O)c12`, the growth in the assay on SK-MEL-2 melanoma was -6.9% (active); in the assay with EKVX NSCLC, 52.4%; with SN12C renal it was 34%; with UO-31 renal it was -10.3% (active); with TK-10 renal it was 77%; in the assay with ACHN renal, 21.5%. Further, the growth is 21.5% with CAKI-1 renal; 108% in the assay with A498 renal; 4.35% (active) in the assay with CCRF-CEM leukemia; 4.3% (active) with MOLT-4 leukemia; 9.16% (active) in the assay on RPMI-8226 leukemia; 30.5% with OVCAR-8 ovarian. The growth with OVCAR-5 ovarian is 33.8%; with OVCAR-4 ovarian it was 39%; with SK-OV-3 ovarian, 40.7%; with OVCAR-3 ovarian, 22.3%; in the assay with HS 578T breast, 45.5%.
In the case of `CC1(C)CN1P(=O)(N1CC1(C)C)N1CC1(C)C` (centres undefined), the growth in the assay on SK-MEL-2 melanoma was 115%; with EKVX NSCLC, 124%; in the assay on SN12C renal, 109%; in the assay on UO-31 renal, 85%; in the assay with TK-10 renal it was 118%; in the assay on ACHN renal, 112%. Besides, the growth in the assay with CAKI-1 renal is 110%; in the assay with A498 renal, 102%; in the assay on CCRF-CEM leukemia it was 106%; with MOLT-4 leukemia, 96.6%; in the assay on SR leukemia, 91.3%; with RPMI-8226 leukemia it was 105%. The growth in the assay with OVCAR-8 ovarian was 90.5%; in the assay on OVCAR-5 ovarian, 115%; with OVCAR-4 ovarian, 97.9%; in the assay with SK-OV-3 ovarian, 102%; with IGROV1 ovarian it was 114%; in the assay on OVCAR-3 ovarian, 118%. Further, in the assay with HS 578T breast, the growth was 93.8%.
`Clc1cc(N2CC2)nc(N2CC2)n1`: the growth with SK-MEL-2 melanoma was 91%; in the assay on EKVX NSCLC, 107%; in the assay on SN12C renal, 48.5%; in the assay with UO-31 renal, 74.7%; with TK-10 renal, 104%; in the assay on ACHN renal, 22.2%. For the same compound, the growth in the assay on CAKI-1 renal is 5.82% (active); with A498 renal it was 104%; with CCRF-CEM leukemia, 54.8%; in the assay with MOLT-4 leukemia it was 46.6%; in the assay on SR leukemia, 34.7%; with RPMI-8226 leukemia, 80.4%. For the same compound, the growth with OVCAR-8 ovarian is 64.5%; in the assay on OVCAR-5 ovarian, 102%; in the assay with OVCAR-4 ovarian it was 95.2%; with SK-OV-3 ovarian it was 71%; in the assay on IGROV1 ovarian it was 109%; with OVCAR-3 ovarian, 107%. For the same compound, in the assay on HS 578T breast, the growth was 115%.
For the compound `Cc1c(NS(=O)(=O)c2ccccc2)ccc([N+](=O)[O-])c1Cl`, the growth in the assay with SK-MEL-2 melanoma was 65.1%; with EKVX NSCLC it was 65.3%; with SN12C renal, 58.6%; in the assay with UO-31 renal, 45.1%; with TK-10 renal, 77%; in the assay with ACHN renal it was 69.7%. For the same compound, the growth in the assay on CAKI-1 renal is 47.8%; in the assay on A498 renal, 59.3%; in the assay with CCRF-CEM leukemia it was 64.3%; in the assay on MOLT-4 leukemia, 73.6%; with SR leukemia, 73.8%; in the assay with RPMI-8226 leukemia it was 42.4%. The growth is 74.6% in the assay on OVCAR-8 ovarian; 89.1% with OVCAR-5 ovarian; 47.3% in the assay on OVCAR-4 ovarian; 71.3% in the assay with SK-OV-3 ovarian; 72.5% in the assay with IGROV1 ovarian; 42.2% in the assay with OVCAR-3 ovarian. Also, the growth with HS 578T breast was 64.4%.
Take `C[C@]12CCc3nc(Nc4ccccc4F)sc3C1=CC[C@@H]1[C@@H]2CC[C@]2(C)C(=O)CC[C@@H]12`: the growth with SK-MEL-2 melanoma is 92.8%; with EKVX NSCLC, 94.4%; in the assay with SN12C renal, 69.5%; in the assay with UO-31 renal, 64.8%; with TK-10 renal, 35.7%; with ACHN renal, 9.9% (active). Besides, the growth in the assay on CAKI-1 renal was 65.4%; in the assay with A498 renal, 90.6%; in the assay on CCRF-CEM leukemia, 26.6%; in the assay with MOLT-4 leukemia, 14.2%; in the assay with SR leukemia, 11.4%; in the assay with RPMI-8226 leukemia, 15%. Besides, the growth with OVCAR-8 ovarian is 70.8%; with OVCAR-5 ovarian, 76.5%; in the assay with OVCAR-4 ovarian, 73.9%; in the assay with SK-OV-3 ovarian, 72.6%; in the assay with IGROV1 ovarian, 61.8%; in the assay with OVCAR-3 ovarian it was 29.2%. Moreover, the growth with HS 578T breast was 67.8%.

For the origin of these results see PubChem BioAssay (NCI).
